Source: PubChem BioAssay (National Center for Advancing Translational Sciences (NCATS))
The list is not random: actives were taken first. Their share in the collection is about 7.3%.
ELG1 genotoxic = qHTS screen for small molecules that induce genotoxicity in human embryonic kidney (HEK293T) cells expressing luciferase-tagged ELG1 | 1.3% of 330,000 active | HEK293T ELG1-luciferase reporter, luminescence, 16 h | AID 504466, 2011 | Potency, µM (doses to about 46 µM), for the others: at the top dose activity change, positive = activation, most hits filed as activators; further: % of control where 0% means no effect; nearly all actives have a fitted effect of over 60% in size
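Reporter readout depends on ELG1 protein level, which increases with genetic stress. After 16 hr compound exposure at 37 °C, luciferase activity was quantified using ONE-Glo.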
NPC1 prom act = qHTS Assay for NPC1 Promoter Activators; Huh7 NPC1 promoter luciferase reporter, 24 h; Potency, µM (highest dose often 9.22 µM), for inactives: top-dose activation, usual class: activators; 2.4% of 320,000 active; AID 485313, 2010; further: % of control where 0% means no effect; nearly all actives have a fitted effect of over 60% in size
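Compounds in DMSO were transferred onto Huh7 NPC1-luciferase reporter cells pre-incubated 2 h; after 24 h at 37 °C, Amplite reagent was dispensed and luminescence recorded 10 min later.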
FLuc modulator = qHTS profiling assay for firefly luciferase inhibitor/activator using purifed enzyme and Km concentrations of substrates (counterscreen for miR-21 project); purified FLuc, Km substrates, luminescence inhibition; Potency, µM (series often up to 57.5 µM), for the others: top-dose activity change, negative = inhibition, hits mostly inhibitors; AID 588342, 2011; 6.9% of 360,000 active;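 further: plate controls were vehicle for no effect and reference inhibitor for full effect; nearly all actives have a fitted effect of over 55% in size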
Target sequence (P08659 whole entry, looked up): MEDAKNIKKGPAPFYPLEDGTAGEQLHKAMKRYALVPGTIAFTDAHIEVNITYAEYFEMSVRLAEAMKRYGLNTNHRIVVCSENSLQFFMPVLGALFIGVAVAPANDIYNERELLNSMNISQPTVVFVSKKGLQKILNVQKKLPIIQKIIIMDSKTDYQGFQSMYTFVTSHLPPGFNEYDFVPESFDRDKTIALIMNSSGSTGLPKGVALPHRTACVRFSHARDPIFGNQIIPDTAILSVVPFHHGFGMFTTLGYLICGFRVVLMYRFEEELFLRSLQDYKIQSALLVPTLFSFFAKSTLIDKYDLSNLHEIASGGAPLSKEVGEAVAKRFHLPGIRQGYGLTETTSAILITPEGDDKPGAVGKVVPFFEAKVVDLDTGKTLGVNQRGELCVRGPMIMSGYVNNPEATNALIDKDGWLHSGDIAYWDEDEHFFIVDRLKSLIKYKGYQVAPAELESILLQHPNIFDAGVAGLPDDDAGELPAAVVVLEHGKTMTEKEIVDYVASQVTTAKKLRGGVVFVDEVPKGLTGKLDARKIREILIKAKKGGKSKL
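Purified P. pyralis luciferase, 10 nM final, with Km-level 10 uM D-luciferin and 10 uM ATP in 50 mM Tris acetate pH 7.5, 10 mM Mg acetate, 0.01% Tween-20, 0.05% BSA; 6-point qHTS titration about 60 µM downward; luminescence read.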
SMN2 splice up = qHTS Assay for Enhancers of SMN2 Splice Variant Expression; HEK293 SMN2-luciferase splicing reporter, luminescence, 30-36 h; Potency, µM (highest dose often 46.1 µM), for inactives: at the top dose activity change, positive = activation, actives largely listed as activators; 2.8% of 210,000 active; AID 1458, 2008; further: % of control where 0% means no effect; nearly all actives have a fitted effect of over 55% in size
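HEK293 cells carry an SMN2 minigene-luciferase reporter in which exon 7 inclusion puts luciferase in frame. Cells were seeded at 2000 cells/well, attached for 10-12 hours, then exposed to compounds for 30-36 hours at 37C before ONE-Glo luminescence.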
KinaseGlo FLuc = Counterscreen for Luciferase (Kinase-Glo TM) Inhibition | Kinase-Glo luciferase, ATP luminescence, 8 min | Potency, µM (doses to about 38.3 µM), for the others: at the highest dose activity change, negative = inhibition, actives largely listed as inhibitors | Luciferin 4-monooxygenase (Photuris pensylvanica), Q27757 | 0.28% of 200,000 active; further: on the % scale 0 is the no-effect control and ±100 the full control effect; nearly all actives have a fitted effect of over 60% in size
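Substrate mix (final 50 mM imidazole pH 7.2, 50 mM KCl, 7 mM MgCl2, 10 uM ATP, 0.01% Tween 20, 0.05% BSA) plus pin-tool compound, then Kinase-Glo detection mix; 8 min ambient, luminescence read.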
Rab9 promoter act = qHTS Assay for Rab9 Promoter Activators. Huh7 Rab9 promoter-luciferase reporter, luminescence, 24 h. Potency, µM (top dose mostly 9.22 µM), without a hit: at the highest dose activation, negative = inhibition, most hits filed as activators. 2.8% of 320,000 active. AID 485297, 2010; further: % of control where 0% means no effect; nearly all actives have a fitted effect of over 60% in size
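Huh7 cells stably carrying Rab9 promoter–luciferase reporter, plated 1500 cells/well, compound added after 2 h and incubated 24 h at 37 °C; luciferase luminescence then read after 10 min with detection reagent.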
An asterisk follows results filed as active; ? = inconclusive; nt = not tested or not shown; [ ] = another dose, or the depositor's remark. The call rests on the fitted dose curve; in most records, active means well fitted curve in the direction sought with a large enough effect; inconclusive means small, poorly fitted or top-dose-only effect, or another doubt; inactive means no such curve, though single readings can be large; an effect the other way counts as inactive or inconclusive. Potency means the concentration at half of the fitted maximal effect.

SMILES	ELG1 genotoxic	NPC1 prom act	FLuc modulator	SMN2 splice up	KinaseGlo FLuc	Rab9 promoter act
Cc1cccc(-n2ncc3c(N4CCOCC4)ncnc32)c1	?	0.35µM*	0.54µM*	-68%	?	0.35µM*
O=C1NN(c2ccc(Cl)cc2)C(=O)/C1=C\c1ccc(-c2cccc(C(=O)O)c2)o1	15%	7%	17µM*	26%	1%	14%
CCc1ccc(S(=O)(=O)N(C(=O)Oc2ccccc2)c2ccc3oc(C)c(C(=O)OC)c3c2)cc1	nt	nt	-2%	-33%	nt	nt
C=CC(=O)OCCOCCOC(=O)C=C	nt	nt	nt	-30%	nt	nt
COC(=O)CC1(c2ccc(OC)cc2)C(=O)c2ccccc2C1=O	-1%	-3%	0%	nt	nt	1%
C=C[C@@]1(C)CC(=O)[C@@]2(O)[C@@]3(C)[C@@H](O)CCC(C)(C)[C@@H]3[C@H](O)[C@H](OC(C)=O)[C@@]2(C)O1	nt	nt	nt	nt	-1%	nt
Cc1ccc2nc(NC(=O)c3ccc(-c4nc5ccccc5s4)s3)sc2c1	16µM*	-2%	13µM*	15%	-4%	-4%
O=C(COc1ccccc1)Nc1cc(Cl)ccc1Cl	20%	15%	?	nt	nt	4%
CCN(CC)S(=O)(=O)N1CCC(C(=O)NCc2ccc(C)cc2)CC1	-1%	0%	-2%	3%	-2%	6%
Cc1ccc(NC(=O)Cc2nnc(SCC(=O)Nc3ccccc3)n2C)cc1	0%	1%	19µM*	5%	1%	-6%
CCN(C(=O)c1cn(CC)c(=O)c2cc(OC)c(OC)cc12)c1ccc(C)c(C)c1	nt	nt	-3%	-18%	nt	nt
O=c1/c(=C\c2ccc3c(c2)OCO3)sc2n1CCCN=2	3.3µM*	0.89µM*	4.3µM*	?	-27%	3.5µM*
CCc1nnc(NC(=O)C23CC4CC(CC(C4)C2)C3)s1	?	?	11µM*	nt	nt	?
O=C(NCCCc1ccccc1)c1ccc([N+](=O)[O-])cc1Cl	?	?	8.5µM*	nt	nt	?
CCc1ccc(OCC(=O)O/N=C(\N)c2cccnc2)cc1	8%	3%	?	nt	nt	17%
O=C(CN1C(=O)c2ccccc2S1(=O)=O)c1ccc2c(c1)OCCCO2	-15%	-40%	2.1µM*	nt	nt	-54%
CC(C)n1cc(/C=N/Nc2ccc(C(=O)O)cc2)c2ccccc21	?	12%	6µM*	nt	nt	6%
CCN(CC)S(=O)(=O)c1ccc(C(=O)Nc2nc3ccc(Cl)cc3s2)cc1	nt	nt	0%	nt	nt	nt
Nc1nc(-c2ccccc2Br)cs1	-2%	-4%	-11%	20%	2%	0%
CN1Cc2sc(NC(=S)NC(=O)c3ccccc3)c(C#N)c2CC1(C)C	?	8%	13µM*	nt	nt	9%
O=C(O)Cc1sc(-c2ccc(Cl)cc2)nc1-c1ccccc1	1%	4%	17µM*	21%	-2%	-1%
Cc1ccc(N2CCN(S(=O)(=O)c3nnc(NC(=O)c4ccc(C(C)C)cc4)s3)CC2)cc1	nt	nt	5%	nt	nt	nt
Cc1ccc(-n2c(C)cc(/C=N/NC(N)=S)c2C)cc1	0%	0%	?	-8%	-2%	1%
COc1ccc(S(=O)(=O)NCC(c2ccco2)S(=O)(=O)c2cccs2)cc1C (centres undefined)	nt	nt	4%	nt	nt	nt
CCOC(=O)c1c(C)[nH]c(N=Nc2cccc(C)c2)c1C	2.5µM*	1.8µM*	7.6µM*	7.9µM*	-2%	2.8µM*
SMILES	ELG1 genotoxic	NPC1 prom act	FLuc modulator	SMN2 splice up	KinaseGlo FLuc	Rab9 promoter act
COC(=O)Cc1ccc(NC(=S)N2CCC(Cc3ccccc3)CC2)cc1	-3%	1%	4.8µM*	nt	nt	8%
Cc1c(Cl)cccc1NC(=O)c1ccc2nc(C(C)C)oc2c1	nt	nt	-1%	nt	nt	nt
O=C(Nc1ccccc1)OC[C@H](CN1CCCCC1)OC(=O)Nc1ccccc1	nt	nt	nt	-7%[20.6 µM]	-1%[17.1 µM]	nt
COc1cc(/C=C2\C(=O)N(c3ccccc3)N=C2C)ccc1Oc1ccc([N+](=O)[O-])cc1[N+](=O)[O-]	2%	0%	?	-18%	-1%	4%
O=C(CNC(=O)c1ccc2c(c1)OCO2)Nc1cccc(Br)c1	1%	-2%	1%	nt	nt	-2%
O=C(c1ccccc1)c1ccc(N2CCCC2)cc1	3.7µM*	3.2µM*	6.7µM*	25µM*	-5%	2.5µM*
CC(=O)c1ccccc1NC(=O)c1ccc(N2CCCC2=O)cc1	?	27%	7.6µM*	nt	nt	?
O=C(COc1ccccc1[N+](=O)[O-])Nc1ccc(Br)cc1	?	?	9.5µM*	nt	nt	3.2µM*
CC(C)NC(=O)CCCOc1ccc(Cl)cc1Cl	?	15%	?	-2%	0%	24%
Cc1ccc(C(=O)Nc2ccc3c(c2)CCC3)cc1	0.18µM*	?	0.38µM*	1.4µM*	-15%	0.32µM*
O=C(Nc1nc2ccccc2[nH]1)c1ccc(Cl)c(S(=O)(=O)N2CCCC2)c1	7%	?	12µM*	-19%	-5%	28%
O=C(O)c1cc(NC(=O)c2cccc(N3C(=O)c4ccccc4C3=O)c2)cc(C(=O)O)c1	3%	-4%	-13%	nt	nt	6%
O=C(Nc1cccnc1)c1cc(-c2cccc(Br)c2)nc2ccccc12	-18%	-4%	?	nt	nt	0%
Nc1cc(Nc2ccc(Br)cc2)nc(N)n1	?	3.5µM*	13µM*	nt	nt	?
COc1cccc(NC(=O)Nc2cccs2)c1	2%	19%	24µM*	?	-8%	?
CC(C)(C)OC(=O)N1CCC(c2c(C(=O)NCCN3CCOCC3)cnn2-c2ccc(F)cc2F)CC1	nt	nt	-1%	nt	nt	nt
Cc1ccc(NC(=O)c2c(C)oc3ncn(CC(C)C)c(=O)c23)nc1	nt	nt	-8%	nt	nt	nt
CCCn1nnc(NC(=O)c2ccc(-c3ccccc3)cc2)n1	?	2.5µM*	9.5µM*	?	10%	2.5µM*
